This is an account of results in PubChem BioAssay (EPA / NIEHS).

Molecules are shown by their SMILES. Records with an inconclusive call do not appear. Calls of active or inactive are those of the source. How the source made its calls, unless noted: active means hit-call score of the fitted dose curve at least 0.9, where 1 is the maximum; inactive means score below 0.9.

The target of experiment [1] is Paired box protein Pax-6 (Homo sapiens) (UniProt P26367). Kind of experiment: ATG_Pax6_CIS: Attagene CIS-FACTORIAL HepG2 Assay for human Paired Box 6 (PAX6) (AID 2282956). As to conditions: HepG2 CIS-FACTORIAL PAX6 reporter transcription, RNA readout; actives raise or lower the signal. An outline of the steps: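 Transient MRTU transfection of HepG2 → compound exposure 24 h → TriZol RNA, oligo(dT) RT → PCR, 6-FAM primer extension, HpaI cut → capillary electrophoresis; activity fitted both directions against DMSO.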

Experiment [2] in a line: ATG_PXRE_CIS: Attagene CIS-FACTORIAL HepG2 Assay for human Pregnane X Receptor Element (PXRE) (AID 2282957). As to conditions: HepG2 Attagene CIS-FACTORIAL PXRE reporter, mRNA; actives raise or lower the signal. The method, boiled down: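 Cells: HepG2, transiently transfected reporter units under cis promoter control. Exposure: 24 h. Detection: reporter mRNA via RT-PCR/CE fluorescence; bidirectional fitting, DMSO-referenced.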

The nature of experiment [3]: ATG_PPRE_CIS: Attagene CIS-FACTORIAL HepG2 Assay for human Peroxisome Proliferator-activated Response Element (PPRE) (AID 2282958). To be noted: HepG2 PPRE cis-element reporter, Attagene transcription factor profiling; actives raise or lower the signal. An outline of the steps:
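Cells are first transfected transiently with the multiplexed reporter library, then dosed for 24 h. Total RNA is reverse-transcribed, amplified, fluorescently end-labeled and HpaI-cut before capillary electrophoresis; activity is fitted bidirectionally against DMSO controls.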

A short description of experiment [4]: ATG_RORE_CIS: Attagene CIS-FACTORIAL HepG2 Assay for human RAR-related Orphan Receptor Element (RORE) (AID 2282959). As to conditions: HepG2 Attagene cis-factorial RORE reporter, mRNA; actives raise or lower the signal. An outline of the steps: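 Cells were HepG2 carrying transfected cis-regulated reporter constructs, dosed for 24 hours. Total RNA was reverse-transcribed and reporter cDNA amplified, fluorescently labeled and sized by capillary electrophoresis. Activity was fitted bidirectionally relative to DMSO.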

A short description of experiment [5]: ATG_Sox_CIS: Attagene CIS-FACTORIAL HepG2 Assay for human SRY-box transcription factor (SOX) (AID 2282960). As to conditions: HepG2 Attagene cis-factorial SOX reporter, mRNA; actives raise or lower the signal. An outline of the steps: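 Transient MRTU transfection of HepG2; 24 h compound incubation; TriZol RNA, oligo(dT) RT, PCR, 6-FAM primer extension, HpaI cut, CE. Bidirectional fit, DMSO = baseline.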

For experiment [6], the target named is Transcription factor Sp1 (Homo sapiens) (UniProt P08047). The experiment can be described thus: ATG_Sp1_CIS: Attagene CIS-FACTORIAL HepG2 Assay for human Specificity Protein 1 (Sp1) (AID 2282961). As to conditions: HepG2 Sp1 cis-reporter transcription, actives raise or lower the signal. An outline of the steps:
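Endogenous Sp1 activity was gauged in human liver HepG2 cells bearing transfected reporter units under a cis-regulating promoter. After 24 h dosing, reporter mRNA was quantified by RT-PCR with capillary electrophoresis, and activity fitted bidirectionally versus DMSO.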

Experiment [7] is described as follows: ATG_TA_CIS: Attagene CIS-FACTORIAL HepG2 Assay for human TA Basal Promoter (AID 2282964). As to conditions: HepG2 Attagene CIS-factorial TA basal promoter reporter; actives raise or lower the signal. The method, boiled down:
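HepG2 cells transiently transfected with multiplexed cis-promoter reporter units, dosed 24 h. Reporter mRNA measured by RT-PCR, 6-FAM labelling, HpaI digestion and capillary electrophoresis; bidirectional fit versus DMSO baseline, serving as background control.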

Experiment [8] is described as follows: ATG_TCF_b_cat_CIS: Attagene CIS-FACTORIAL HepG2 Assay for human T-Cell-Factor with beta-catenin (TCF/b-cat) (AID 2282965). As to conditions: HepG2 TCF/beta-catenin cis-reporter transcription, actives raise or lower the signal. An outline of the steps: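 Cells of the HepG2 line carry transiently transfected reporter units whose promoters respond to endogenous factors. Twenty-four hours post-dosing, reporter mRNA induction is measured by fluorescent RT-PCR and capillary electrophoresis, with DMSO as baseline.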

The nature of experiment [9]: ATG_TAL_CIS: Attagene CIS-FACTORIAL HepG2 Assay for human TAL Basal Promoter (AID 2282966).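 Further: background control endpoint measuring basal TAL promoter reporter mRNA not a specific factor.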 To be noted: HepG2 Attagene cis-factorial TAL promoter reporter; actives raise or lower the signal. An outline of the steps:
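RT-PCR plus capillary electrophoresis quantifies reporter mRNA induction in transiently transfected HepG2 cells after 24 h chemical treatment. DMSO serves as negative control and baseline for bidirectional fitting.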

A short description of experiment [10]: ATG_VDRE_CIS: Attagene CIS-FACTORIAL HepG2 Assay for human Vitamin D Receptor Element (VDRE) (AID 2282968). As to conditions: HepG2 VDRE cis-reporter transcription, actives raise or lower the signal. An outline of the steps: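 Cell-based multiplexed reporter format in human liver HepG2 cells, 24 h post-dose. Fluorescence from capillary electrophoresis of reporter cDNA gives the signal, with DMSO as negative control and baseline.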

The target in experiment [11] is Steroid hormone receptor ERR1 (Homo sapiens) (UniProt P11474). The experiment can be described thus: ATG_ERRa_TRANS: Attagene TRANS-FACTORIAL HepG2 Assay for human Estrogen-Related Receptor alpha (ERRa) (AID 2282971; active means hit-call score of the fitted dose curve at least 0.9, where 1 is the maximum). As to conditions: HepG2 Attagene TRANS reporter, ERRa transactivation. The method, boiled down: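 Reporter transcripts from ERRa-Gal4 chimera activity measured in transiently transfected human HepG2 cells 24 hours after dosing, using RT-PCR with 6-FAM primer extension, HpaI digestion and capillary electrophoresis; DMSO is baseline.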

Experiment [12] can be described thus: ATG_M_19_TRANS: Attagene TRANS-FACTORIAL HepG2 Assay for M19 Transcription Factor (Internal Marker) (AID 2282974; active means hit-call score of the fitted dose curve at least 0.9, where 1 is the maximum). As to conditions: HepG2 Attagene TRANS-FACTORIAL M19 internal marker reporter. An outline of the steps:
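Cells: human HepG2, transiently transfected with multiplexed reporter transcription units. Exposure: 24 h. Detection: RT-PCR of reporter mRNA with capillary electrophoresis. Analysis: gain-of-signal vs DMSO.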

The nature of experiment [13]: ATG_GAL4_TRANS: Attagene TRANS-FACTORIAL HepG2 Assay for GAL4 (Internal Marker) (AID 2282976; active means hit-call score of the fitted dose curve at least 0.9, where 1 is the maximum). As to conditions: HepG2 Attagene TRANS GAL4 internal marker reporter. The method, boiled down:
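In transfected human HepG2 liver cells dosed 24 h, GAL4 reporter mRNA serves as a baseline marker. Detection by RT-PCR with fluorescent capillary electrophoresis, activity fitted upward relative to DMSO.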

Experiment [14] has as its target Estrogen-related receptor gamma (Homo sapiens) (UniProt P62508). The experiment can be described thus: ATG_ERRg_TRANS: Attagene TRANS-FACTORIAL HepG2 Assay for human Estrogen-Related Receptor gamma (ERRg) (AID 2282977; active means hit-call score of the fitted dose curve at least 0.9, where 1 is the maximum;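 further: hits increase reporter signal over DMSO so potencies reflect activators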). As to conditions: HepG2 Attagene TRANS reporter, ERRg transactivation. An outline of the steps:
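HepG2 cells transiently transfected with multiplexed GAL4-UAS reporter units and chimeric NR-Gal4 constructs were exposed to test chemicals for 24 h. Reporter mRNA was measured by RT-PCR, 6-FAM primer extension, HpaI digestion and capillary electrophoresis; gain-of-signal versus DMSO.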

Experiment [15] in a line: ATG_SREBP_CIS: Attagene CIS-FACTORIAL HepG2 Assay for human Sterol Regulatory Element Binding (SREBP) (AID 2282962). As to conditions: HepG2 Attagene cis-factorial SREBP reporter, mRNA; actives raise or lower the signal. The method, boiled down:
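Transfected HepG2 (cis-regulated reporter library, endogenous TFs) → compound 24 h → total RNA → oligo(dT) RT → reporter-specific PCR → FAM primer extension, HpaI cut → CE fluorescence. Fit bidirectional vs DMSO.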

A short description of experiment [16]: ATG_TGFb_CIS: Attagene CIS-FACTORIAL HepG2 Assay for human Transforming Growth Factor (TGF) (AID 2282967). As to conditions: HepG2 Attagene CIS TGFb reporter, mRNA transcription; actives raise or lower the signal. An outline of the steps: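 HepG2 cells transiently transfected with cis-promoter-driven multiplexed reporter units; 24 h compound exposure. Reporter mRNA measured by RT-PCR, 6-FAM labeling, HpaI digestion and capillary electrophoresis; bidirectional fit versus DMSO baseline.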

The target of experiment [17] is Nuclear receptor subfamily 1 group I member 3 (Homo sapiens) (UniProt Q14994). The experiment can be described thus: ATG_CAR_TRANS: Attagene TRANS-FACTORIAL HepG2 Assay for human Constitutive Androstane Receptor (CAR) (AID 2282969; active means hit-call score of the fitted dose curve at least 0.9, where 1 is the maximum;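 further: activators raise reporter mRNA above DMSO so AC50 marks induction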). As to conditions: HepG2 Attagene TRANS-FACTORIAL CAR reporter. An outline of the steps: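 HepG2 cells transiently transfected with GAL4-UAS reporter units; TRANS format reads activity of exogenous chimeric NR-Gal4 protein. After 24 h dosing, reporter mRNA quantified by RT-PCR, 6-FAM labelling and capillary electrophoresis; gain of signal fitted against DMSO.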

Experiment [18] addresses Estrogen receptor (Homo sapiens) (UniProt P03372). Kind of experiment: ATG_ERa_TRANS: Attagene TRANS-FACTORIAL HepG2 Assay for human Estrogen Receptor alpha (ERa) (AID 2282970; active means hit-call score of the fitted dose curve at least 0.9, where 1 is the maximum). To be noted: HepG2 Attagene TRANS ERa GAL4 reporter, mRNA. An outline of the steps: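 Cells: HepG2, transiently transfected. Construct: GAL4-UAS reporter units regulated by exogenous NR-Gal4 chimeras. Time: 24 h. Detection: reporter mRNA by RT-PCR, capillary electrophoresis, fluorescence. Baseline: DMSO, upward fitting.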

In experiment [19] the target is X-box-binding protein 1 (Homo sapiens) (UniProt P17861). Kind of experiment: ATG_Xbp1_CIS: Attagene CIS-FACTORIAL HepG2 Assay for human X-box Binding Protein 1 (XBP1) (AID 2282972). To be noted: HepG2 XBP1 cis-element reporter, Attagene multiplex; actives raise or lower the signal. The method, boiled down: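 HepG2, transient MRTU transfection (cis-promoter driven), 24 h compound exposure. Total RNA → oligo(dT) RT → PCR → 6-FAM labeling → HpaI cut → CE. Bidirectional fit vs DMSO.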

Experiment [20] concerns the target Signal transducer and activator of transcription 3 (Homo sapiens) (UniProt P40763). Kind of experiment: ATG_STAT3_CIS: Attagene CIS-FACTORIAL HepG2 Assay for human Signal Transducer and Activator of Transcription 3 (STAT3) (AID 2282963). To be noted: HepG2, Attagene cis-factorial STAT3 reporter transcription; actives raise or lower the signal. The method, boiled down: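 Values derive from bidirectional fits relative to DMSO of reporter mRNA levels, measured by RT-PCR with capillary electrophoresis, in HepG2 cells carrying transiently transfected cis-regulated reporter units and exposed 24 h.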

Chain of Estrogen receptor (Homo sapiens) (P03372 whole entry, looked up, the tested form may be a part): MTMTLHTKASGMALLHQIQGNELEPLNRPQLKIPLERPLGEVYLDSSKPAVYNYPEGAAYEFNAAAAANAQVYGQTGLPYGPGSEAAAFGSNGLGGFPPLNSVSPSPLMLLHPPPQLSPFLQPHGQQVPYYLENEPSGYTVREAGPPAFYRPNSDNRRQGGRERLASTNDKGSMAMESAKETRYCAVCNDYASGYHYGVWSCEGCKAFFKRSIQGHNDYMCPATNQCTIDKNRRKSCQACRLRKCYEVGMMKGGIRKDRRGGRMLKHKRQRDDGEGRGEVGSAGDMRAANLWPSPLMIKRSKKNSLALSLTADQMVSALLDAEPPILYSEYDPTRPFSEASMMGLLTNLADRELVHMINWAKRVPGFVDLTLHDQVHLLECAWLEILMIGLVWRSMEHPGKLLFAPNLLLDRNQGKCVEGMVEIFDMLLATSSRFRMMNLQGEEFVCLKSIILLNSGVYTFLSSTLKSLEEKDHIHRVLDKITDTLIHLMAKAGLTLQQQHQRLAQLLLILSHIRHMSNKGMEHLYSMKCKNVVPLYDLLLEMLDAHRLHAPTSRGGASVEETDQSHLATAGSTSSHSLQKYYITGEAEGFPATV
Chain of Transcription factor Sp1 (Homo sapiens) (P08047 whole entry, looked up): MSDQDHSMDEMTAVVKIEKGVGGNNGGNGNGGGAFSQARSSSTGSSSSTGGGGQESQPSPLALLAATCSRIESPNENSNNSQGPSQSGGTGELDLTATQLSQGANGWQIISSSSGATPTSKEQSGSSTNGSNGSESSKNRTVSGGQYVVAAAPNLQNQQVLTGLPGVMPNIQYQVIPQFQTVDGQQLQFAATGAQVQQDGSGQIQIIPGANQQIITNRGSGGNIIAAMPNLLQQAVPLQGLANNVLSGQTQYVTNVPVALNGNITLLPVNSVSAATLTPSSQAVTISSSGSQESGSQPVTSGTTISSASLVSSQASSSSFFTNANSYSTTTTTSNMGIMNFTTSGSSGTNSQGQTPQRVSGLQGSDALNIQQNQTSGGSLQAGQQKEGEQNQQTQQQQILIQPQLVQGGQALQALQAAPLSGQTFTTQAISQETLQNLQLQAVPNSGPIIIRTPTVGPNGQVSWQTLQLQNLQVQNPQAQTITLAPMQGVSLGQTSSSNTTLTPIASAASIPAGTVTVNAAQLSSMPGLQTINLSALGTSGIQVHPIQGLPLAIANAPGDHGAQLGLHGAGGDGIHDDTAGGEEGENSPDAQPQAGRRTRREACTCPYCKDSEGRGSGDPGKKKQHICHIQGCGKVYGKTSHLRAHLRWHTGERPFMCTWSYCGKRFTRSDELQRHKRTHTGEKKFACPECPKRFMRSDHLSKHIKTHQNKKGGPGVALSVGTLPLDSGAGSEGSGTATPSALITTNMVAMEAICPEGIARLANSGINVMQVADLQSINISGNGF
Chain of Paired box protein Pax-6 (Homo sapiens) (P26367 whole entry, looked up): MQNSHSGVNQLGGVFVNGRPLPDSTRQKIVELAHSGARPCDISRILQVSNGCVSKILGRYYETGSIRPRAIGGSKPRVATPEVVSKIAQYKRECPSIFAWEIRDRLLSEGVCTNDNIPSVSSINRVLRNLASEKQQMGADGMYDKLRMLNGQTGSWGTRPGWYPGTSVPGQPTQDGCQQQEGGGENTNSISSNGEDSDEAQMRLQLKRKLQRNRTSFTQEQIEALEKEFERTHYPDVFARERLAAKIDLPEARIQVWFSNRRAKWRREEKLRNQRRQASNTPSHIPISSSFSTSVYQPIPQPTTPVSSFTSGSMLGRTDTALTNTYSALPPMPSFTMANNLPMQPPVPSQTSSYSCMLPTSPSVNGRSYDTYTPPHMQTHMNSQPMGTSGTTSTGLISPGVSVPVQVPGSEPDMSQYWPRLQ
Chain of Steroid hormone receptor ERR1 (Homo sapiens) (P11474 whole entry, looked up, the tested form may be a part): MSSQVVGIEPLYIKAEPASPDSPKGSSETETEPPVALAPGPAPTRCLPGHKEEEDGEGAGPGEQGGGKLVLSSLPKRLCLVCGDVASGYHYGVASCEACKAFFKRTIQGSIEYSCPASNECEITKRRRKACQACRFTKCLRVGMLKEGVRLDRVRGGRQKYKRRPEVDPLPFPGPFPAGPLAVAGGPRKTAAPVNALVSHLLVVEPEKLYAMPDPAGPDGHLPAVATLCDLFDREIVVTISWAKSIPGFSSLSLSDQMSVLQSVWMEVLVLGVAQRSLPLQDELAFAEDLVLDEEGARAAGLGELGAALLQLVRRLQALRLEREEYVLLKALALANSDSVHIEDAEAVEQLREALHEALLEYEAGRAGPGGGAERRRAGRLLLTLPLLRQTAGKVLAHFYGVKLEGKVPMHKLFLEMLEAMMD
Chain of X-box-binding protein 1 (Homo sapiens) (P17861 whole entry, looked up): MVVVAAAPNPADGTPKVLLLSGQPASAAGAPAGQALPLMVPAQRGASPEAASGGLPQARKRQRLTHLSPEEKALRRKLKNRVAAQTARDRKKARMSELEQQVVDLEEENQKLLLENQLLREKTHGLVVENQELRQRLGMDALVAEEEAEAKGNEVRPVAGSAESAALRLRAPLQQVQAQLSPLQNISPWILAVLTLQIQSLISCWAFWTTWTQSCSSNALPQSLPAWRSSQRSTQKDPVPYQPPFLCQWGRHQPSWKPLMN
Chain of Signal transducer and activator of transcription 3 (Homo sapiens) (P40763 whole entry, looked up): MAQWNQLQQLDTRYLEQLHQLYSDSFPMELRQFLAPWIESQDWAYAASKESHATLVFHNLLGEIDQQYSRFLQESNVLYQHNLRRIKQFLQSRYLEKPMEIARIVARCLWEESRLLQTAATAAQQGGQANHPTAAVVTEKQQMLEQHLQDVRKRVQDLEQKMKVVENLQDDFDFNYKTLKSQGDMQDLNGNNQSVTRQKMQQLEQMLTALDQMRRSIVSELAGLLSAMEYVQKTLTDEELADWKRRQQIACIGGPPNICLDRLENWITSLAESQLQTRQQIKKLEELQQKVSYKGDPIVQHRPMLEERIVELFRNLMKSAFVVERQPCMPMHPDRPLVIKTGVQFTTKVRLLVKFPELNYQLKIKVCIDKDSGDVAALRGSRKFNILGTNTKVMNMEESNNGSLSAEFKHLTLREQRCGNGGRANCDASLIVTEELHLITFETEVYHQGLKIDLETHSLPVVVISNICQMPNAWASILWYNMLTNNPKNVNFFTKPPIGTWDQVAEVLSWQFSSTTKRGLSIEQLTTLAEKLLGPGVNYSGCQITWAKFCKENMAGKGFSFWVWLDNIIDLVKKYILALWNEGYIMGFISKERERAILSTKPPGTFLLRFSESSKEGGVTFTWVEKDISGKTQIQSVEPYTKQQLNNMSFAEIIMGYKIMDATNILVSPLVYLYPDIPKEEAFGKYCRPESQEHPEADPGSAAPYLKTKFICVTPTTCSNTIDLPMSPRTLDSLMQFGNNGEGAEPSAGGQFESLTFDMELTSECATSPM
Chain of Estrogen-related receptor gamma (Homo sapiens) (P62508 whole entry, looked up, the tested form may be a part): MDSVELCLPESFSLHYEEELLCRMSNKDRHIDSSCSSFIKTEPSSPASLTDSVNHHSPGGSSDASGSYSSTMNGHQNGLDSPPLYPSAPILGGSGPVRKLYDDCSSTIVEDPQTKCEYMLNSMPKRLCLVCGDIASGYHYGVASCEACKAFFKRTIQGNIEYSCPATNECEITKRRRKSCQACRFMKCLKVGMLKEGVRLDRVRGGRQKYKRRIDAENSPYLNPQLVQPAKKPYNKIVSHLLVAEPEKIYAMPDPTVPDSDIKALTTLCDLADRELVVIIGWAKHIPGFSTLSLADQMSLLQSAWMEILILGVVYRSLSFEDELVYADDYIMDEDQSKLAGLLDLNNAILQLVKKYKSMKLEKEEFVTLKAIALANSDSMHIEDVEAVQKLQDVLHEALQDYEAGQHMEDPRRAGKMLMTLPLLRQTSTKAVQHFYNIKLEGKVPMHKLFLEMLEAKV
Chain of Nuclear receptor subfamily 1 group I member 3 (Homo sapiens) (Q14994 whole entry, looked up, the tested form may be a part): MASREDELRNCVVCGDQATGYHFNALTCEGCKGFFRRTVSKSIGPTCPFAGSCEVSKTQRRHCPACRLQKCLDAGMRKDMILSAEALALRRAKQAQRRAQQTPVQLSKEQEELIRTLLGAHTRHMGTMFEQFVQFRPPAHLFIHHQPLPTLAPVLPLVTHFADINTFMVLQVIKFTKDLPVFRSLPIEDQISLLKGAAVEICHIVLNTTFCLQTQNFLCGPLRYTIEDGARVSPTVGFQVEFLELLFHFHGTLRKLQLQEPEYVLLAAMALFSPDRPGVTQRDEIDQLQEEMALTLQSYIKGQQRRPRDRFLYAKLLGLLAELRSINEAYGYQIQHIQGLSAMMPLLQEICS

Turning to `C=CC(C)(C)C`, the result in [1], in [2], in [3], in experiment [4], in experiment [5] and in experiment [6] was inactive. In addition, the outcome in [7], in [8], in experiment [9], in [10], in experiment [11] and in experiment [12] was inactive. The compound was called inactive in experiment [13] and in [14].
A word on the AC50: it is the concentration giving half of the maximal activity seen. Turning to `Nc1ccc(N=Nc2ccccc2)c(N)n1`, the result in experiment [1], in [2], in experiment [5], in experiment [6], in experiment [15] and in experiment [8] was inactive. The outcome in [9], in experiment [16], in [17] and in experiment [12] was inactive. In addition, the concentration at half-maximal activity (AC50) in [3] is 100 µM (active); in experiment [4] it was 51.6 µM (active); in [18], 27.8 µM (active); in experiment [19], 70.3 µM (active).
Consider `O=C1CC2CC1C1CCCC21` (stereo not given), for which the outcome in experiment [1], in experiment [3], in experiment [4], in experiment [5], in [6] and in [20] was inactive. Besides, the compound was classed as inactive in experiment [7], in experiment [8], in experiment [9], in [16], in experiment [18] and in experiment [11]. For the same compound, the outcome in experiment [19], in [12] and in experiment [13] was inactive. Also, the AC50 in experiment [2] is 40.8 µM (active).
For the compound `O=C(/C=C/C=C/c1ccc2c(c1)OCO2)N1CCCCC1`, the call in [1], in experiment [3], in [4], in experiment [5], in experiment [15] and in experiment [20] was inactive. Further, the compound was called inactive in experiment [8], in [16], in [18], in experiment [11], in experiment [19] and in experiment [12]. Besides, the compound was called inactive in experiment [13]. Moreover, the values for the AC50 in [2], in experiment [7] and in experiment [10] were 2.37 µM (active), 66.9 µM (active) and 2.53 µM (active), respectively.
